Results taken from PubChem BioAssay (Tox21).
Results filed as inconclusive are left out. The source made the active and inactive calls. Unless noted, calls come from the whole dose curve; as a rule, active = well fitted curve in the direction sought with a large enough effect in the repeat runs; inconclusive = weak or mixed curves; inactive = no such curve, though single readings can be large; an effect the other way counts as inactive or inconclusive.

Key:
[1] = target: Nuclear receptor subfamily 1 group I member 3 (Homo sapiens) (UniProt Q14994); experiment: qHTS assay to identify small molecule agonists of the constitutive androstane receptor (CAR) signaling pathway (AID 1224839);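 note: HepG2 cells stably carrying human CAR and a CYP2B6 luciferase reporter; nearly all actives have a fitted effect of over 15% in size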
Sequence of Nuclear receptor subfamily 1 group I member 3 (Homo sapiens) (Q14994 whole entry, looked up): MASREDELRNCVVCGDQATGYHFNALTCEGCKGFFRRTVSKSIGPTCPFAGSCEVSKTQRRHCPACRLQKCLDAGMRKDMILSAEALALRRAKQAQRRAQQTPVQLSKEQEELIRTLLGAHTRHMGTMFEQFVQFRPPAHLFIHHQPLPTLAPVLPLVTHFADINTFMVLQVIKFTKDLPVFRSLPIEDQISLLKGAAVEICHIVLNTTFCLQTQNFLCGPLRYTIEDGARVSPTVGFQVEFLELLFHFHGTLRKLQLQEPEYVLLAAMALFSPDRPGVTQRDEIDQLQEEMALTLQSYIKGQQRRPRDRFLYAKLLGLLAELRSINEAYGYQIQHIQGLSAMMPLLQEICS
In short: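 Compounds tested at 15 concentrations on HepG2 cells stably harbouring hCAR and CYP2B6-2.2kb reporter constructs, co-treated with PK11195 (0.75 uM final), 24 h at 37 C; luminescent reporter signal quantified.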

[2] = qHTS assay to identify small molecule antagonists of the estrogen related receptor signaling pathway with the pleiotropic PPARgamma coactivator (PGC) from Tox21 10K library - cell viability counter screen (AID 1224840; active = well fitted cell-killing curve with a large enough effect in the repeat runs, not every such curve was filed as active; note: nearly all actives have a fitted effect of over 40% in size)
In short: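 Cell viability is measured by CellTiter-Fluor fluorescence in PGC/ERR cells that receive compounds after a 6-hour attachment period and are then incubated 17.5 hours at 37 C.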

[3] = qHTS assay to identify small molecule antagonists of the estrogen related receptor signaling pathway with the pleiotropic PPARgamma coactivator (PGC) from Tox21 10K library (AID 1224841; call rule not given here; note: actives are mostly falling curves and most rising ones were filed inactive; nearly all actives have a fitted effect of over 50% in size)
In short: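 Cells stably carrying the PGC/ERR reporter, seeded at 2,000 per well, received pin-transferred compounds 6 h post-plating. Exposure lasted 18 h at 37 C. Signal: One-Glo luminescence.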

[4] = qHTS assay to identify small molecule agonists of the estrogen related receptor signaling pathway with the pleiotropic PPARgamma coactivator (PGC) from Tox21 10K library (AID 1224842); note: nearly all actives have a fitted effect of over 15% in size
In short: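 Luminescence from One-Glo (30 min, room temperature) measured after PGC/ERR cells had 18 h at 37 C with pinned compound (23 nL in DMSO). Cells had been seeded at 2,000 per well and pre-incubated 6 h.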

[5] = qHTS assay to identify small molecule agonists of the hypoxia (HIF-1) signaling pathway - cell viability counter screen (AID 1224844; calls by dose curve; note: nearly all actives have a fitted effect of over 50% in size)
In short: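 Viability counter screen: HRE-bla ME-180 cells plated 5 hrs before compound addition, treated 17 hrs at 37C and 5% CO2, then CellTiter-Glo added after the FRET reporter read; luminescence after 30 min.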

[6] = qHTS assay to identify small molecule agonists of H2AX (AID 1224845; active = well fitted activation curve with a large enough effect in the signal ratio in the repeat runs, not every such curve was filed as active; the % refers to the signal ratio)
In short: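 Phospho-H2AX Ser139 measured by HTRF (ex 320 nm; em 665 and 620 nm) after 24 hr antibody incubation. Compounds, 15 concentrations, 0.76% DMSO, were applied to CHO-K1 cells for 3hr at 37C before lysis.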

[7] = qHTS assay to identify small molecule agonists of the hypoxia (HIF-1) signaling pathway (AID 1224846; active = well fitted activation curve with a large enough effect in the signal ratio in the repeat runs, not every such curve was filed as active; the % refers to the signal ratio)
In short: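 Agonist mode reporter screen. ME-180 cells stably expressing bla under HRE control received test compounds in DMSO for 17 hrs (37C, 5% CO2), and beta-lactamase activity was then detected with the CCF4-AM FRET substrate.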

[8] = qHTS assay to identify small molecule agonists of H2AX - cell viability counter screen (AID 1224847; calls by dose curve; note: top concentration of the series differs between compounds; nearly all actives have a fitted effect of over 30% in size)
In short: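 Compounds tested at 15 concentrations were incubated 3 hr at 37C with wild-type CHO-K1 cells; cellular ATP-based luminescence (CellTiter-Glo) indicated viability.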

[9] = qHTS assay to identify small molecule antagonists of the estrogen related receptor (ERR) signaling pathway from Tox21 library (AID 1224848); note: nearly all actives have a fitted effect of over 50% in size
In short: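 ERR cell line, 2,000 cells/well. 6 h settle, then compound (DMSO) added; 18 h at 37 C; ONE-Glo luminescence after 30 min RT.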

[10] = qHTS assay to identify small molecule agonists of the estrogen related receptor (ERR) signaling pathway from Tox21 library (AID 1224849; calls by dose curve; note: nearly all actives have a fitted effect of over 15% in size); conditions: ERR reporter cell line, ONE-Glo luciferase, 18 h; at 92.4 µM (top of the series) unless noted
In short: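 Quantitative HTS in agonist format: NTP ERR cell line, compounds transferred in DMSO after 6 h plating, 18 h incubation at 37 C, ONE-Glo luminescence endpoint.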

[11] = qHTS RealTime-Glo MT Cell Viability Assay in HepG2 cells - 24 hour (AID 1224867); note: nearly all actives have a fitted effect of over 50% in size
In short: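 Cells + NanoLuc/prosubstrate dispensed (600 cells/well) → 5 h at 37 C/5% CO2 → compounds in DMSO transferred → 40 h incubation at 37 C, luminescence read at 0, 8, 16, 24, 32, 40 h.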

[12] = qHTS RealTime-Glo MT Cell Viability Assay in HEK293 cells - 32 hour (AID 1224868)
In short: (§1)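 Tox21 10K qHTS, HEK293, 600 cells/well, RealTime-Glo reagent co-dispensed with cells; 5 h preincubation, compound by pintool, 37 C, luminescence at 0–40 h.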

[13] = A CellTox Green Cytotoxicity Assay to monitor cytotoxicity in HEK293 cells - 0 hour (AID 1224869); note: nearly all actives have a fitted effect of over 50% in size
In short: (§2)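 Dead-cell fluorescence measured kinetically: asymmetric cyanine dye, HEK293, 600 cells/well, 5 h settle, 23 nL cpd/DMSO, 37 C, reads 0–40 h every 8 h.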

[14] = A CellTox Green Cytotoxicity Assay to monitor cytotoxicity in HEK293 cells - 40 hour (AID 1224871); note: nearly all actives have a fitted effect of over 45% in size
In short: as §2

[15] = qHTS RealTime-Glo MT Cell Viability Assay in HepG2 cells - 8 hour (AID 1224873); note: nearly all actives have a fitted effect of over 55% in size
In short: (§3)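 Real-time viability: cells seeded at 600 per well together with NanoLuc and cell-permeant prosubstrate, compounds added after 5 h incubation. Luminescence tracked at 0, 8, 16, 24, 32 and 40 h of exposure.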

[16] = qHTS RealTime-Glo MT Cell Viability Assay in HEK293 cells - 40 hour (AID 1224874); conditions: RealTime-Glo luminescence; max response: hits give low values; note: nearly all actives have a fitted effect of over 50% in size
In short: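 600 HEK293 cells per well, dispensed already mixed with RealTime-Glo MT reagents. Compound dosing came 5 h later. The same wells were read for luminescence at 0, 8, 16, 24, 32 and 40 h of exposure at 37 C.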

[17] = A CellTox Green Cytotoxicity Assay to monitor cytotoxicity in HEK293 cells - 24 hour (AID 1224875); note: nearly all actives have a fitted effect of over 45% in size
In short: as §2

[18] = target: Thyrotropin receptor (Homo sapiens) (UniProt P16473); experiment: qHTS assay to identify small molecule agonists of the thyroid stimulating hormone receptor (TSHR) signaling pathway (AID 1224843; calls by dose curve; note: nearly all actives have a fitted effect of over 45% in size)
Sequence of Thyrotropin receptor (Homo sapiens) (P16473 whole entry, looked up): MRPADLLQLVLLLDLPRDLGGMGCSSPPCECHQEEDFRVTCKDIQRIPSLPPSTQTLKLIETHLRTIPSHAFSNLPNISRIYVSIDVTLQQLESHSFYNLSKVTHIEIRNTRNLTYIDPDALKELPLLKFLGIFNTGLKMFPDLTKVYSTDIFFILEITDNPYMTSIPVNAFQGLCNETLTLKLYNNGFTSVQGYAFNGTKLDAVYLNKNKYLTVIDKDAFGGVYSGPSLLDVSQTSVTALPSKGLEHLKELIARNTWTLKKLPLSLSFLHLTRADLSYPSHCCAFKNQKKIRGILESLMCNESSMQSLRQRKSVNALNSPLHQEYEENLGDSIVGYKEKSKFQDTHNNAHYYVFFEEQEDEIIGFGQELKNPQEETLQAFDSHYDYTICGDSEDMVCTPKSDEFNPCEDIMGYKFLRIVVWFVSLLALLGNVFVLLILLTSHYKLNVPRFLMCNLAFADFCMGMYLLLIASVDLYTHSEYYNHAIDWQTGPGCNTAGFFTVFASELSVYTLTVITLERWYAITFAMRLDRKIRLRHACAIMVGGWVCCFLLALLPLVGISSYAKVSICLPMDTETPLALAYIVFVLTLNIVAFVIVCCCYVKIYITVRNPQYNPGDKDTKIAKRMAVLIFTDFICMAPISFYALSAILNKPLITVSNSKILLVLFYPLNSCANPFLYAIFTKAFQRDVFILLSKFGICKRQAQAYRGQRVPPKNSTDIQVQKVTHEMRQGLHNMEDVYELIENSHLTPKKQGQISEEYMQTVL
In short: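 A cell-based cAMP HTRF format was run in TSHR-transfected HEK293 cells, 800 per well. Treatment: 30 min, room temperature. Detection: 1 h with labelled cAMP and anti-cAMP cryptate. Concentration-response over 15 points, three replicates.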

[19] = qHTS RealTime-Glo MT Cell Viability Assay in HepG2 cells - 40 hour (AID 1224870); note: nearly all actives have a fitted effect of over 50% in size
In short: as §3

[20] = qHTS RealTime-Glo MT Cell Viability Assay in HEK293 cells - 16 hour (AID 1224872)
In short: as §1
% is set by controls: 0 for no effect and ±100 for the full control effect.

CCC(=O)CC
inactive: Potency [1] | outcome [2] | outcome [3] | outcome [4] | outcome [5] | outcome [6] | outcome [7] | outcome [8] | Potency [9] | activity change, positive = activation [10] 4.37% | outcome [11] | Potency [12] | Potency [13] | Potency [14] | outcome [15] | max response [16] 4.81% | Potency [17]

CO/N=C(/C(=O)N[C@@H]1C(=O)N2C(C(=O)[O-])=C(C[n+]3ccn4ncccc43)CS[C@H]12)c1nsc(N)n1
inactive: Potency [1] | outcome [2] | outcome [18] | outcome [5] | outcome [6] | outcome [7] | outcome [8] | outcome [11] | Potency [12] | Potency [13] | outcome [19] | Potency [14] | Potency [20] | outcome [15] | max response [16] 6.83%

C/C=C(\C)C(=O)OCCc1ccccc1
inactive: Potency [1] | outcome [2] | outcome [3] | outcome [4] | outcome [5] | outcome [6] | outcome [7] | outcome [8] | Potency [9] | activity change, positive = activation [10] 9.96% | outcome [11] | Potency [12] | Potency [13] | outcome [19] | outcome [15] | max response [16] -3.34%

CC/C=C\CCOC(=O)c1ccccc1O
inactive: Potency [1] | outcome [2] | outcome [3] | outcome [4] | outcome [5] | outcome [6] | outcome [7] | Potency [9] | activity change, positive = activation [10] 2.25% | outcome [11] | Potency [12] | Potency [13] | outcome [19] | Potency [14] | Potency [20] | outcome [15] | max response [16] 19.1%

C/C(=C1\CCOC(=O)S1)N(C=O)Cc1cnc(C)nc1N
inactive: Potency [1] | outcome [2] | outcome [18] | outcome [5] | outcome [6] | outcome [7] | outcome [8] | outcome [11] | Potency [12] | Potency [13] | outcome [19] | Potency [14] | Potency [20] | outcome [15] | max response [16] 3.03% | Potency [17]

CCCC(=O)OCCC(C)CCC=C(C)C (configuration not stated)
inactive: Potency [1] | outcome [2] | outcome [3] | outcome [4] | outcome [5] | outcome [6] | outcome [7] | Potency [9] | activity change, positive = activation [10] -4.9% | outcome [11] | Potency [12] | Potency [13] | outcome [19] | Potency [14] | Potency [20] | outcome [15] | max response [16] 0.963% | Potency [17]

CC(=O)C(C)O (configuration not stated)
inactive: Potency [1] | outcome [2] | outcome [18] | outcome [5] | outcome [6] | outcome [7] | outcome [8] | outcome [11] | Potency [12] | Potency [13] | outcome [19] | Potency [14] | Potency [20] | outcome [15] | max response [16] 16% | Potency [17]

CC(=O)O[C@H]1C[C@@H]2CC[C@@]1(C)C2(C)C
inactive: Potency [1] | outcome [2] | outcome [18] | outcome [5] | outcome [6] | outcome [7] | outcome [8] | outcome [11] | Potency [12] | Potency [13] | outcome [19] | Potency [14] | Potency [20] | outcome [15] | max response [16] 4.28% | Potency [17]

CCCCOCCOC(=O)COc1ccc(Cl)cc1Cl
inactive: Potency [1] | outcome [2] | outcome [18] | outcome [5] | outcome [6] | outcome [7] | outcome [8] | outcome [11] | Potency [12] | Potency [13] | outcome [19] | Potency [14] | Potency [20] | outcome [15] | max response [16] 1.37% | Potency [17]

C/C(CC(C)C)=N\O
inactive: Potency [1] | outcome [2] | outcome [18] | outcome [5] | outcome [6] | outcome [7] | outcome [8] | outcome [11] | Potency [12] | Potency [13] | outcome [19] | Potency [14] | Potency [20] | outcome [15] | max response [16] -0.628% | Potency [17]

CC(=O)OC1CCCCC1C(C)(C)C (configuration not stated)
inactive: Potency [1] | outcome [2] | outcome [18] | outcome [5] | outcome [6] | outcome [7] | outcome [8] | outcome [11] | Potency [12] | Potency [13] | outcome [19] | Potency [14] | Potency [20] | outcome [15] | max response [16] 3.56% | Potency [17]

C=CCCCCCCCC
inactive: Potency [1] | outcome [2] | outcome [18] | outcome [5] | outcome [6] | outcome [7] | outcome [8] | outcome [11] | Potency [12] | Potency [13] | outcome [19] | Potency [14] | Potency [20] | outcome [15] | max response [16] 1.11% | Potency [17]

CC1OCCC1=O (configuration not stated)
inactive: Potency [1] | outcome [2] | outcome [18] | outcome [5] | outcome [6] | outcome [7] | outcome [8] | outcome [11] | Potency [12] | Potency [13] | outcome [19] | Potency [14] | Potency [20] | max response [16] 3.12% | Potency [17]

O/N=C/C=N/O
inactive: Potency [1] | outcome [2] | outcome [18] | outcome [5] | outcome [6] | outcome [7] | outcome [8] | outcome [11] | Potency [12] | Potency [13] | outcome [19] | Potency [14] | Potency [20] | outcome [15] | max response [16] 0.715% | Potency [17]

OCC1CCC(CO)CC1 (configuration not stated)
inactive: Potency [1] | outcome [2] | outcome [18] | outcome [5] | outcome [6] | outcome [7] | outcome [8] | outcome [11] | Potency [12] | Potency [13] | outcome [19] | Potency [14] | Potency [20] | outcome [15] | max response [16] 6.03% | Potency [17]
